# From PubChem BioAssay (NCI)
# About 83,000 compounds went through this panel and 20% of them were active in at least one assay; those are over-represented in the sample as a whole.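 Values shown are percent growth following 48 h exposure of cells in 96-well plates to a single concentration of compound; below 10 was considered active.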 Unmarked numbers belong to inactive results. Calls of active or inactive are those of the source.
# Assays:
# Test in all cases: NCI-60 one-dose screen, 48 h (100 = growth as untreated, 0 = no growth, -100 = all killed)
# Conditions in all cases: 10 µM unless noted
# NCI-H23 lung = tested on: NCI-H23 lung
# NCI-H226 lung = tested on: NCI-H226 lung
# NCI-H322M lung = tested on: NCI-H322M lung
# HOP-62 NSCLC = tested on: HOP-62 NSCLC
# NCI-H460 lung = tested on: NCI-H460 lung
# HOP-92 NSCLC = tested on: HOP-92 NSCLC
# NCI-H522 lung = tested on: NCI-H522 lung
# A549/ATCC NSCLC = tested on: A549/ATCC NSCLC
# 786-0 renal = tested on: 786-0 renal
# COLO 205 colon = tested on: COLO 205 colon
# DU-145 prostate = tested on: DU-145 prostate
# K-562 leukemia = tested on: K-562 leukemia
# MALME-3M melanoma = tested on: MALME-3M melanoma
# MDA-MB-231 breast = tested on: MDA-MB-231 breast
# RXF 393 renal = tested on: RXF 393 renal
# SF-268 CNS = tested on: SF-268 CNS
# SF-295 CNS = tested on: SF-295 CNS
# SF-539 CNS = tested on: SF-539 CNS
# UACC-257 melanoma = tested on: UACC-257 melanoma
# M14 melanoma = tested on: M14 melanoma
SMILES,growth (NCI-H23 lung) [%],growth (NCI-H226 lung) [%],growth (NCI-H322M lung),growth (HOP-62 NSCLC),growth (NCI-H460 lung),growth (HOP-92 NSCLC),growth (NCI-H522 lung) [%],growth (A549/ATCC NSCLC),growth (786-0 renal) [%],growth (COLO 205 colon),growth (DU-145 prostate),growth (K-562 leukemia),growth (MALME-3M melanoma),growth (MDA-MB-231 breast) [%],growth (RXF 393 renal),growth (SF-268 CNS) [%],growth (SF-295 CNS) [%],growth (SF-539 CNS),growth (UACC-257 melanoma),growth (M14 melanoma)
CCN1CCN(C(=O)[C@]23CCC(C)(C)C[C@@H]2C2=CC[C@@H]4[C@@]5(C)C/C(=C/c6cccnc6)C(=O)C(C)(C)[C@@H]5CC[C@@]4(C)[C@]2(C)CC3)CC1,27.1,32.9,62.3%,44.5%,12.1%,9.8% (active),28.4,13.5%,50.2,25.9%,50%,6.69% (active),30.3%,40.7,-7.84% (active),37.6,16.7,41.5%,3.05% (active),34.4%
N#C/C(=C\c1ccc(-c2ccc(Cl)cc2)o1)c1nc(-c2ccco2)cs1,93.9,89.3,91.6%,97.5%,96%,85.8%,90.6,91.9%,104,109%,103%,94.4%,99.9%,85.3,108%,101,92.9,94.7%,104%,98.9%
COc1ccc(-n2c(/C=C/c3ccc(O)c(OC)c3)cc(/C=C/c3ccc(O)c(OC)c3)nc2=O)cc1,42.5,70.7,83.6%,63.4%,78%,79.8%,29.3,79.1%,82.8,56.8%,68.9%,11.8%,85%,43.8,45.4%,41.4,82.3,39%,82.2%,40.4%
COC(=O)[C@]12CC[C@@H](C(C)=O)[C@@H]1[C@H]1CC[C@@H]3[C@@]4(C)C/C(=C/c5cccnc5)C(=O)C(C)(C)[C@@H]4CC[C@@]3(C)[C@]1(C)CC2,53.2,48.1,93.9%,103%,70.9%,66.7%,47.5,51.4%,84.9,82.5%,68.8%,18.3%,29.9%,76.6,30.9%,68.6,75.3,81%,58.1%,56.7%
C/C(Cc1ccc(Cl)cc1)=C(/c1ccc(Cl)cc1)c1ccc(OCCN2CCCC2)cc1,78.7,96.4,93.4%,91.7%,35.9%,60.8%,73.7,69.8%,86,61.6%,87%,15.2%,77.7%,89.2,86.3%,92.4,92.9,89.7%,79.7%,78.2%
C=C(C)[C@@H]1CC[C@]2(C=NCCCNCCCCNCCCN)CC[C@]3(C)[C@H](CC[C@@H]4[C@@]5(C)CCCNC(C)(C)[C@@H]5CC[C@]43C)[C@@H]12,82.5,80.1,100%,92.9%,91.7%,92.4%,99.6,88.8%,107,79.1%,101%,20.1%,103%,104,110%,102,91.2,95.3%,107%,98.5%
O=C1C(=O)c2ccccc2C(O)=C1CCCc1ccc(C2CCCCC2)cc1,36.9,47.1,81.3%,44%,7.15% (active),40.7%,54.7,21.1%,30.8,42.6%,39.2%,32.8%,87.9%,52.1,67.2%,38.1,39.7,29.2%,34.9%,56.3%
O=C(NCN1C(=O)c2cccc3cccc(c23)C1=O)N1CCC(Cc2ccccc2)CC1,93.9,96.7,105%,94%,103%,70%,77.9,89.8%,102,97.5%,106%,90.2%,96.6%,98.2,107%,100,96.8,102%,103%,92.5%
Cc1cccc(C)c1NC(=O)CSC(=S)N1CCN(CCOCCO)CC1,100,117,85.8%,105%,114%,110%,90,101%,96.4,113%,101%,96%,87.3%,116,125%,93.9,95.9,94.3%,112%,100%
Cc1cc(N2CCCCC2)nc(N(CCCNc2ccnc3cc(Cl)ccc23)Cc2ccco2)n1,21.4,57.1,19.6%,8.53% (active),10.7%,-6.02% (active),49.9,18.4%,24.2,-35.3% (active),39%,3.78% (active),-5.59% (active),21.8,19.6%,44,20.3,-36.5% (active),49.4%,-74.4% (active)
Cc1csc(Nc2nc(-c3cccc(Br)c3)nc(C(Cl)(Cl)Cl)n2)n1,85.6,110,-29.9% (active),34%,9.54% (active),51.2%,97.1,5.62% (active),75.2,4.32% (active),-5.72% (active),84%,98.8%,15.5,20.2%,78.1,20.7,41%,60.6%,86.4%
Cn1c(=O)c2c(nc(N3CCCC3)n2C)n(C)c1=O,96.4,102,105%,104%,102%,90.9%,91.5,85.6%,97,110%,105%,99.2%,103%,98.9,104%,97.3,102,101%,93.2%,92.3%
Cc1csc(Nc2nc(-c3ccc(Cl)cc3)nc(C(Cl)(Cl)Cl)n2)n1,95.3,110,-3.18% (active),76.4%,56.6%,83.3%,92.8,34.6%,89.5,52.6%,12.6%,87.2%,99.9%,79.9,87.1%,90.5,60.8,87.2%,98.7%,95.9%
CC(=O)OC(C)COc1ccc(-c2ccccc2)cc1 (stereo not given),107,106,121%,102%,105%,89.9%,84.4,54.9%,93.4,104%,101%,97.9%,118%,103,104%,96.1,97.5,101%,74.3%,92.1%
